# In PubChem BioAssay (EPA / NIEHS):
# Inconclusive results are not listed. Active and inactive are the calls of the source. How the source made its calls, unless noted: active means hit-call score of the fitted dose curve at least 0.9, where 1 is the maximum; inconclusive means response in the unintended direction; inactive means score below 0.9.
# What was measured:
# THRA (gene 7067) = THRA (gene 7067) (UniProt P10827); experiment: TOX21_TRA_COA_Antagonist_Followup_ratio: Tox21 Thyroid Hormone Receptor alpha Antagonism through Coactivator Recruitment Follow-Up Assay, Ratio (AID 2283953)
# THRA (gene 7067), sequence (P10827 whole entry, looked up, the tested form may be a part): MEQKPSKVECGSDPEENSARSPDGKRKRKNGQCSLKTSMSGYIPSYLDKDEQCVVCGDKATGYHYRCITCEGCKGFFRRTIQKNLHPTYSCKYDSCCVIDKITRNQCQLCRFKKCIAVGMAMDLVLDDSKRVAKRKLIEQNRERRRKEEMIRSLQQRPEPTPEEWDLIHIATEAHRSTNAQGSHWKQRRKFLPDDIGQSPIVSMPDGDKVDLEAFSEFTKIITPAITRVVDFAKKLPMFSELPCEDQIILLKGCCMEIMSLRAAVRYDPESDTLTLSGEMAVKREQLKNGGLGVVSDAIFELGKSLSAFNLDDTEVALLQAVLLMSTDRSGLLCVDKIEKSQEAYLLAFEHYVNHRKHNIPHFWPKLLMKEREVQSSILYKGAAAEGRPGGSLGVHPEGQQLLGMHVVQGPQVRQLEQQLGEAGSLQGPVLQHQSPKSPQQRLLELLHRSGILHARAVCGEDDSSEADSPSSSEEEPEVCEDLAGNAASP
# Procedure, shortened: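 This follow-up to the GH3 luciferase screen checks specificity in a cell-free format. It measures SRC-2 coactivator peptide binding to TRα LBD by TR-FRET and scores loss of ratio signal relative to DMSO.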
# THRB (gene 7068) [1] = target: THRB (gene 7068) (UniProt P10828); experiment: TOX21_TRB_BLA_Antagonist_Followup_ratio: Tox21 Thyroid Hormone Receptor beta Antagonism Beta-lactamase (BLA) Follow-Up Assay, Ratio (AID 2283958)
# THRB (gene 7068), sequence (P10828 whole entry, looked up, the tested form may be a part): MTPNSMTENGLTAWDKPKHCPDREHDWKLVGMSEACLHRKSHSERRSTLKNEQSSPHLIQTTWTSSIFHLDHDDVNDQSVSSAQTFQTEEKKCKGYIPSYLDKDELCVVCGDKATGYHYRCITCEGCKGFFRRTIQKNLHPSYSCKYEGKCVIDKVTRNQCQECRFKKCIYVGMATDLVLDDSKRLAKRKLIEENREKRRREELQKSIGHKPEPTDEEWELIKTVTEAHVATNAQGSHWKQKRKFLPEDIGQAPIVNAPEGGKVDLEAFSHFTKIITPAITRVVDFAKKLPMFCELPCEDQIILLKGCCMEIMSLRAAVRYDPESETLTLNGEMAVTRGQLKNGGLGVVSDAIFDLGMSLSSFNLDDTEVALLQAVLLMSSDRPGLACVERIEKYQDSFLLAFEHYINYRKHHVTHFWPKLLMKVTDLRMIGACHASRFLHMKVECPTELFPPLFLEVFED
# Procedure, shortened: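 GAL4-DBD/human TRβ-LBD fusion in GeneBLAzer UAS-bla HEK293T cells, 3,000 cells/well in phenol red-free DMEM with 2% charcoal-stripped FBS; compounds at 11 concentrations in triplicate, 18 h at 37C. CCF4-AM substrate 2 h, 460:530 nm ratio relative to DMSO.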
# [2] = TOX21_TRB_BLA_Antagonist_Followup_viability: Viability Assessment in the Tox21 Thyroid Hormone Receptor beta Antagonism Beta-lactamase (BLA) Follow-Up Assay (AID 2283961)
# From the text: The GeneBLAzer TRb-UAS-bla HEK293T assay kit for human TRb (ThermoFisherScientific Catalog No. K1684) was used as a secondary assay for specificity (TRb-bla).This assay contained the ligand-binding domain (LBD) of the human TRb fused to the DNA-binding domain of GAL4 stably integrated in the GeneBLAzer UAS-bla HEK293Tcell line. The reporter gene, b-lactamase, is under the transcriptional control of a UAS that binds the GAL4 DNA-binding domain. A cell viability assay was run in parallel for these cells as well using the CellTiter-Glo viability assay kit.TOX21_TRB_BLA_Antagonist_Followup_viability is a component of the TOX21_TRB_BLA_Antagonist_Followup assay. This component measures cell viability using the CellTiter-Glo Luciferase-coupled ATP quantitation.TOX21_TRB_BLA_Antagonist_Followup_viability used a type of viability reporter where loss-of-signal activity can be used to understand changes in the cell viability. Furthermore, this assay endpoint can be referred to as a secondary readout, because this assay has produced multiple assay endpoints where this one serves a viability function. To generalize the intended target to other relatable targets, this assay endpoint is annotated to the cell cycle intended target family, where the subfamily is cytotoxicity. […]
# THRB (gene 7068) [3] = target: THRB (gene 7068) (UniProt P10828); experiment: TOX21_TRB_COA_Antagonist_Followup_ratio: Tox21 Thyroid Hormone Receptor beta Antagonism through Coactivator Recruitment Follow-Up Assay, Ratio (AID 2283967)
# Procedure, shortened: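 Test compound was incubated with 5.0 nM GST-TRβ LBD in 0.10% BSA. Then 200 nM fluorescein-SRC-2 peptide and 2 nM terbium anti-GST antibody were added. TR-FRET (520:495 nm) was measured and normalized to DMSO and T3 controls.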
# [4] = target: Retinoic acid receptor RXR-alpha (Homo sapiens) (UniProt P19793); experiment: TOX21_TR_RXR_BLA_Antagonist_Followup_ratio: Tox21 Thyroid Hormone Receptor beta Retinoid X Receptor alpha (RXRa) Antagonism Beta-lactamase (BLA) Follow-Up Assay, Ratio (AID 2283972)
# Retinoic acid receptor RXR-alpha (Homo sapiens), sequence (P19793 whole entry, looked up, the tested form may be a part): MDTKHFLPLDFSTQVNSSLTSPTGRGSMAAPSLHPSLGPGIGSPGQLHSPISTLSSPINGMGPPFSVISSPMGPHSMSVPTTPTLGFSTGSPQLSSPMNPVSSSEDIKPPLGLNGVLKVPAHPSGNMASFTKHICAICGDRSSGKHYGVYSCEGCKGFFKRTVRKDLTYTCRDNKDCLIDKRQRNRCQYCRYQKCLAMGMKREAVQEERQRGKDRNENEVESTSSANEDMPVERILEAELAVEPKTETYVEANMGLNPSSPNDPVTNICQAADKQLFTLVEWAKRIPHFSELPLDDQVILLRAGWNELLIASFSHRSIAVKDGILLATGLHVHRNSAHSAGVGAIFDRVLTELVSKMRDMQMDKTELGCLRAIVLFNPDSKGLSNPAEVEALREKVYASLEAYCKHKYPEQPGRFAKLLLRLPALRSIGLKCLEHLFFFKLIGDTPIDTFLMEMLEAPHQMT
# Procedure, shortened: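 Beta-lactamase reporter readout as cleaved/uncleaved substrate ratio (460:530 nm) after 2 h substrate loading at room temperature. GAL4-RXRa bla HEK293T cells were exposed 16 h at 37C to 11-point compound series; loss of signal scored against DMSO baseline.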
# [5] = TOX21_TR_RXR_BLA_Agonist_Followup_viability: Viability Assessment in the Tox21 Thyroid Hormone Receptor beta Retinoid X Receptor alpha (RXRa) Agonism Beta-lactamase (BLA) Follow-Up Assay (AID 2283970)
# Procedure, shortened: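 RXRa-UAS-bla HEK293T cells seeded at 2,500/well in phenol red-free DMEM with 2% charcoal-stripped FBS, exposed to compound 16h at 37C/5% CO2 in qHTS. Viability read by CellTiter-Glo ATP luminescence; bidirectional fitting against DMSO baseline, signal loss indicating cytotoxicity.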
# THRB (gene 7068) [6] = target: THRB (gene 7068) (UniProt P10828); experiment: TOX21_TRB_BLA_Agonist_Followup_ratio: Tox21 Thyroid Hormone Receptor beta Agonism Beta-lactamase (BLA) Follow-Up Assay, Ratio (AID 2283954)
# From the text: The GeneBLAzer TRb-UAS-bla HEK293T assay kit for human TRb (ThermoFisherScientific Catalog No. K1684) was used as a secondary assay for specificity (TRb-bla). This assay contained the ligand-binding domain (LBD) of the human TRb fused to the DNA-binding domain of GAL4 stably integrated in the GeneBLAzer UAS-bla HEK293Tcell line. The reporter gene, b-lactamase, is under the transcriptional control of a UAS that binds the GAL4 DNA-binding domain. A cell viability assay was run in parallel for these cells as well using the CellTiter-Glo viability assay kit.TOX21_TRB_BLA_Agonist_Followup_ratio is an assay readout measuring reporter gene via receptor activity and designed using inducible reporter (beta lactamase induction) detected with GAL4 b-lactamase reporter gene. The signal is derived from the ratio of cleaved (ch2) to uncleaved (ch1) reporter gene substrate used as the measure of target activity.Data from the assay component TOX21_TRB_BLA_Agonist_Followup_ratio was analyzed into 1 assay endpoint. This assay endpoint, TOX21_TRB_BLA_Agonist_Followup_ratio, was analyzed in the positive analysis fitting direction relative to DMSO as the negative control and baseline of activity. […] Furthermore, this assay endpoint can be referred to as a primary readout, because this assay has produced multiple assay endpoints and this ratio serves a reporter gene function to understand target activity. […]
# THRB (gene 7068) [7] = target: THRB (gene 7068) (UniProt P10828); experiment: TOX21_TRB_COA_Agonist_Followup_ratio: Tox21 Thyroid Hormone Receptor beta Agonism through Coactivator Recruitment Follow-Up Assay, Ratio (AID 2283963; active means hit-call score of the fitted dose curve at least 0.9, where 1 is the maximum; inactive means score below 0.9)
# Procedure, shortened: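 Signal is the 520/495 nm emission ratio (excitation 340 nm), scaled between DMSO-only wells as 0% and T3 wells as 100%. It reflects fluorescein-labeled SRC-2 peptide recruitment to GST-TRβ ligand-binding domain detected via terbium anti-GST antibody.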
# [8] = target: Retinoic acid receptor RXR-alpha (Homo sapiens) (UniProt P19793); experiment: TOX21_TR_RXR_BLA_Agonist_Followup_ratio: Tox21 Thyroid Hormone Receptor beta Retinoid X Receptor alpha (RXRa) Agonism Beta-lactamase (BLA) Follow-Up Assay, Ratio (AID 2283968)
# Procedure, shortened: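 RXRa-UAS-bla HEK293T cells (GAL4 beta-lactamase reporter) were treated with compounds at 11 concentrations in triplicate for 16 h at 37C/5% CO2, then loaded with CCF4-AM substrate for 2 h at room temperature; activity is the 460:530 nm ratio versus DMSO baseline.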
# [9] = CCTE_Harrill_HTTr_Viability_DMEM_6hr: (Pilot) CCTE's 6-hour Cell Viability Assessment for the High-Throughput Transcriptomics (HTTr) Platform, in MCF-7 cells cultured in DMEM + 10% fetal bovine serum, Harrill Lab (AID 2283973; active means hit-call score of the fitted dose curve at least 0.9, where 1 is the maximum; inactive means score below 0.9)
# Procedure, shortened: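 MCF-7 cells in DMEM + 10% FBS, eight-point dilution series, 6 h exposure. Membrane integrity by propidium iodide exclusion with high-content imaging; bidirectional fit versus DMSO.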
smiles,measurement,setting,value
COc1cc(C(=O)NC2CCN(C)CC2)ccc1Nc1ncc2c(n1)N(C1CCCC1)CC(F)(F)C(=O)N2C,outcome,THRA (gene 7067),inactive
same,AC50,THRB (gene 7068) [1],3.69 µM (active)
same,AC50,[2],46.7 µM (active)
same,outcome,THRB (gene 7068) [3],inactive
same,outcome,[4],inactive
O=C(O)Cc1cc(I)c(Oc2ccc(O)c(I)c2)c(I)c1,outcome,[5],inactive
O=C1O[C@H]([C@@H](O)CO)C(O)=C1O,outcome,THRB (gene 7068) [6],inactive
same,outcome,THRB (gene 7068) [7],inactive
same,outcome,[8],inactive
CC1(C)NC(=O)N(c2ccc([N+](=O)[O-])c(C(F)(F)F)c2)C1=O,outcome,[9],inactive
